Source: PubChem BioAssay (National Center for Advancing Translational Sciences (NCATS))
Shown are actives, neighbours in structure and some others; about 2.7% of the full set was active somewhere.
mIDH1 inhibitor: qHTS for Inhibitors of mutant isocitrate dehydrogenase 1 (IDH1): qHTS; Isocitrate dehydrogenase [NADP] cytoplasmic (Homo sapiens), O75874; IDH1-R132H enzyme, NADPH consumption, diaphorase/resazurin fluorescence; Potency, µM (titrated, usually from 76.6 µM), usual class: inhibitors; hit rate 0.093% among 390,000; AID 602179, 2012; note: nearly all actives have a fitted effect of over 65% in size
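IDH1-R132H (0.5 ug/mL dispensed) in pH 7.5 Tris buffer was preincubated 30 min with compound, then given a substrate mix of 0.016 mM NADPH and 2 mM alpha-KG for 80 min at room temperature; remaining NADPH was read by diaphorase/resazurin fluorescence.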
Nrf2 activator: qHTS of Nrf2 Activators; Potency, µM (series often up to 46.1 µM), most hits filed as activators; hit rate 0.31% among 410,000; AREc32 ARE-luciferase reporter (MCF7-derived line), luminescence, 24 h; AID 624171, 2012; note: nearly all actives have a fitted effect of over 65% in size
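Reporter line AREc32 (ARE-Fluc), seeded overnight in OPTI-MEM with 5% FBS; compound pin-transferred, 24 hr at 37 deg C, 5% CO2; luminescent read-out.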
A549 viability: Nrf2 qHTS screen for inhibitors: counterscreen for cytotoxicity; hit rate 0.16% among 390,000; A549 ARE-Fluc cells, CellTiter-Fluor viability, 18-24 h; Potency, µM (series often up to 46 µM), most hits filed as inhibitors; AID 504648, 2011
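Cytotoxicity counterscreen: CellTiter-Fluor fluorescence was measured in A549 ARE_Fluc cells after 18-24 h of compound exposure in a concentration series. The subsequent BugLite luminescent read reports ARE-luciferase activity.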
LDHA block: qHTS assay for inhibitors of human lactate dehydrogenase; L-lactate dehydrogenase A chain (Homo sapiens), P00338; purified LDHA, NADH/diaphorase-resazurin fluorescence; stronger effect = lower value; activity change, % (values are at about 110 or 230 µM); hit rate 0.15% among 480,000; in the data active = activity change below about -30%; inconclusive = mostly about -25% to -30%
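LDH5 2 nM; NADH 0.06 mM, pyruvate 0.2 mM; 200 mM Tris pH 7.4, EDTA, Tween-20; 5 min RT. Detection: diaphorase 0.133 mg/mL + resazurin 37 µM, fluorescence ex540/em590 at 0 and 20 min; normalized to enzyme-free and DMSO wells.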
Nrf2 block: Nrf2 qHTS screen for inhibitors. Potency, µM (highest dose often 46 µM), most hits filed as inhibitors. hit rate 2.1% among 360,000. A549 ARE-Fluc reporter, luciferase luminescence, 18-24 h; note: nearly all actives have a fitted effect of over 60% in size
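Nrf2 activity is the BugLite luminescence, read 15 min after reagent at room temperature, following CellTiter-Fluor cytotoxicity readout (30 min, 37C). Compound titrations were applied for 18-24 h to 5000 A549 ARE_Fluc cells/well in 5% FBS OPTI-MEM.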
12-LOX inh: Primary qHTS assay for inhibitors of human arachidonate 12S-lipoxygenase (ALOX12): Round 2; purified 12hLO, xylenol orange hydroperoxide absorbance; Potency, µM (series often up to 108 µM), actives largely listed as inhibitors; hit rate 1.1% among 580,000
Target sequence (P18054 whole entry, looked up): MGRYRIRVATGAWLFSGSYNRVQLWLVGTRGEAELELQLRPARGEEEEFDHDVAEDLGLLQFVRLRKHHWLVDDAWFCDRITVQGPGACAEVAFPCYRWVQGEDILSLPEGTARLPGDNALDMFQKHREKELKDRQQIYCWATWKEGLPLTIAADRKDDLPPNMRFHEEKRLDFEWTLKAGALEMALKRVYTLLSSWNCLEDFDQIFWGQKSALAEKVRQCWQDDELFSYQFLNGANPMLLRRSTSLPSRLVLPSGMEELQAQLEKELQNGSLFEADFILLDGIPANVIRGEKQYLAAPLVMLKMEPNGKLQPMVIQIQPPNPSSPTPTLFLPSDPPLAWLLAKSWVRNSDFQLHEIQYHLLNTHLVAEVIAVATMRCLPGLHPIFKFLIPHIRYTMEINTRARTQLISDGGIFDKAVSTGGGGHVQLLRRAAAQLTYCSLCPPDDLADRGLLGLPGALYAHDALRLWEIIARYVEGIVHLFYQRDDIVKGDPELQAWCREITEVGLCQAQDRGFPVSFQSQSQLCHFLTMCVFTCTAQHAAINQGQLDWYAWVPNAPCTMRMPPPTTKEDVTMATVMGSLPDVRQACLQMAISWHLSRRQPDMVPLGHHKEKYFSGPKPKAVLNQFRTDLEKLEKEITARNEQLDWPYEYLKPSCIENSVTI
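Purified human 12hLO (150 nM final) in 25 mM Hepes, 0.01% Triton X-100, pH 7.0 was preincubated 15 min at room temperature with compound. Then 40 uM arachidonic acid was added, 30 min. Hydroperoxide was read by Fe-XO absorbance ratio 573/405 nm.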
Of the large screens only hits and unclear results are named; the others gave an inactive call; ! = a repeat was not active. Unless noted, calls come from the whole dose curve; as a rule, active = well fitted curve in the direction sought with a large enough effect; inconclusive = small, poorly fitted or top-dose-only effect, or another doubt; inactive = no such curve, though single readings can be large; an effect the other way counts as inactive or inconclusive.

O=C(CSc1ccc(Cl)cc1)N1CCN(c2ncc(C(F)(F)F)cc2Cl)CC1	Nrf2 block 21µM
C(=N\Nc1ccc2nncn2n1)/c1ccco1	Nrf2 activator 10µM
COc1ccc(-n2c(=O)[nH]c3cc(C(=O)NCCc4ccccc4)ccc3c2=O)cc1OC	Nrf2 block 13µM!
CN(C)S(=O)(=O)c1ccc(=O)n(CC(=O)c2c[nH]c3ccccc23)c1	none (no result: mIDH1 inhibitor, Nrf2 activator, A549 viability, Nrf2 block)
O=C(NCc1cccs1)c1ccc2ccccc2n1	LDHA block inconclusive, Nrf2 block inconclusive
O=C(Nc1cccc(Cl)c1)N1CCSc2ncccc21	none (no result: mIDH1 inhibitor, Nrf2 activator, A549 viability, Nrf2 block)
COC(=O)NC(NC(=O)OC)c1ccc(Br)cc1	12-LOX inh inconclusive (no result: mIDH1 inhibitor, Nrf2 activator, A549 viability, Nrf2 block)
Cn1nc(-c2ccc(C(=O)Nc3cccc(Cl)c3)cc2)c2ccccc2c1=O	Nrf2 block 6.51µM
Cc1ccn2cc(-c3ccccc3)cc2c1	12-LOX inh 32µM (no result: mIDH1 inhibitor, Nrf2 activator, A549 viability, Nrf2 block)
Cc1ccnc(NC(=O)c2cc(-c3ccc(C)o3)nc3ccccc23)c1	12-LOX inh 10µM (no result: mIDH1 inhibitor, Nrf2 activator, A549 viability, Nrf2 block)
c1ccc(-c2ccc(CN[C@H]3CO[C@H]4[C@@H]3OC[C@@H]4n3cc(CC4CCCCC4)nn3)cc2)cc1	none (no result: mIDH1 inhibitor, Nrf2 activator, A549 viability, LDHA block, Nrf2 block)
CCc1nnc(NC(=O)c2cc(-c3ccc(C)o3)nc3ccccc23)s1	12-LOX inh 6.31µM
CC(=O)Oc1c(Cl)c(N2CCOCC2)c(OC(C)=O)c2ccccc12	Nrf2 activator 15.8µM, Nrf2 block inconclusive
O=C(Nc1nnc(-c2ccccc2Cl)o1)c1ccco1	Nrf2 activator 12.6µM (no result: Nrf2 block)
CCOc1ccc(S(=O)(=O)c2c(C(=O)c3ccc(C)cc3)cnc3cc4c(cc23)OCCO4)cc1	none
CC(C)(C)C(=O)N1CCC(C(=O)N2CCN(c3ccc(F)cc3)CC2)CC1	none (no result: mIDH1 inhibitor, Nrf2 activator, A549 viability, Nrf2 block)
Cc1occc(=O)c1OCc1noc(C(=O)NCc2cccc(Cl)c2)n1	12-LOX inh inconclusive (no result: mIDH1 inhibitor, Nrf2 activator, A549 viability, Nrf2 block)
O=c1oc2ccc(Cl)cc2cc1-c1csc(Nc2ccccc2)n1	12-LOX inh 20µM (no result: mIDH1 inhibitor, Nrf2 activator, A549 viability, Nrf2 block)
O=C(CCc1ccccc1)Nc1ncnc2c1C(c1ccccc1)c1c(ccc3ccccc13)O2 (centres undefined)	Nrf2 block 4.61µM (no result: mIDH1 inhibitor, Nrf2 activator, 12-LOX inh)
CN1CCN(S(=O)(=O)c2ccc(NC(=S)NC(=O)c3ccc(Cl)cc3)cc2)CC1	12-LOX inh inconclusive
COC(=O)c1cc(NC(=O)c2cc(C(C)(C)C)nn2Cc2ccc(F)cc2)ccc1N1CCOCC1	Nrf2 block 13µM
C(=N\Nc1ccc2ccccc2n1)/c1cccs1	12-LOX inh inconclusive (no result: mIDH1 inhibitor, Nrf2 activator, A549 viability, Nrf2 block)
CCCCCCNC(=O)c1nccnc1N	none (no result: mIDH1 inhibitor, Nrf2 activator, A549 viability, Nrf2 block)
CCCCC(=O)NC(c1ccccc1OC)c1ccc2cccnc2c1O (centres undefined)	Nrf2 block 21µM
CSc1cccc(NC(=O)Cn2c(C)cc3nc4n(c(=O)c32)CCCCC4)c1	none (no result: mIDH1 inhibitor, Nrf2 activator, A549 viability, LDHA block, Nrf2 block)
CC(C)(N)c1nnnn1-c1ccc2c(c1)OCO2	none (no result: mIDH1 inhibitor, Nrf2 activator, A549 viability, Nrf2 block)
Cc1ccc(C2=C(O)C(=O)C(c3ccc(C)cc3)=C(O)C2=O)cc1	A549 viability inconclusive, Nrf2 block inconclusive, 12-LOX inh 1.1µM
O=C1N(Cc2cccc(Cl)c2)C[C@@H]2C[C@@H](c3cccn3-c3cccnc3)N3CCC[C@@]123	Nrf2 block 21µM
Cc1ccc(C(=O)NC(NC(=O)c2ccccc2)C(Cl)Cl)cc1 (centres undefined)	12-LOX inh inconclusive (no result: mIDH1 inhibitor, Nrf2 activator, A549 viability, Nrf2 block)
